In the supplement of paper PMC12669032:
Values without a mark were called inactive.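 The calls were made as follows: active = AUC reduced over 20% with Padj below 0.05 in at least 2 of 3 replicates; inactive = otherwise.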

Tests used:
Experiment in all cases: growth AUC relative to DMSO control (median of replicates) (fraction); higher = more growth (less inhibition), active = hit call of the paper
Conditions in all cases: 20 µM; 24 h
Coprococcus comes = system: Coprococcus comes
Outline: (§1)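 Gut bacteria were grown singly in mGAM at 37 °C without oxygen, from OD600 0.05, alongside 20 µM compound in 1% DMSO, and OD600 was read each hour for 24 h. Area under the growth curve was normalised to the median of solvent-only wells per plate, or to row and column medians on the industrial chemical plate. The minimum OD was set to 0 beforehand, and the reported value is the median of three biological replicates grown on separate days.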

Escherichia coli ED1a = system: Escherichia coli ED1a
Outline: as §1

Escherichia coli IAI1 = system: Escherichia coli IAI1
Outline: as §1

Eubacterium rectale = system: Eubacterium rectale
Outline: as §1

[1] = system: Fusobacterium nucleatum subsp. animalis
Outline: as §1

Lactobacillus gasseri = system: Lactobacillus gasseri
Outline: as §1

Lactobacillus paracasei = system: Lactobacillus paracasei
Outline: as §1

Odoribacter splanchnicus = system: Odoribacter splanchnicus
Outline: as §1

[2] = system: Parabacteroides distasonis
Outline: as §1

Parabacteroides merdae = system: Parabacteroides merdae
Outline: as §1

Roseburia intestinalis = system: Roseburia intestinalis
Outline: as §1

Streptococcus salivarius = system: Streptococcus salivarius
Outline: as §1

Row | SMILES | growth AUC (Coprococcus comes) | growth AUC (Escherichia coli ED1a) | growth AUC (Escherichia coli IAI1) | growth AUC (Eubacterium rectale) | growth AUC [1] | growth AUC (Lactobacillus gasseri) | growth AUC (Lactobacillus paracasei) | growth AUC (Odoribacter splanchnicus) | growth AUC [2] | growth AUC (Parabacteroides merdae) | growth AUC (Roseburia intestinalis) | growth AUC (Streptococcus salivarius)
1 | CS(=O)(=O)c1ccc(C(=O)C2C(=O)CCCC2=O)c([N+](=O)[O-])c1 | 0.966 | 1 | 0.985 | 0.882 | 0.97 | 1.04 | 1.02 | 0.736 | 0.998 | 0.948 | 0.976 | 1.03
2 | O=C(NC(=O)c1c(F)cccc1F)Nc1ccc(Oc2ccc(C(F)(F)F)cc2Cl)cc1F | 1 | 1.03 | 1.03 | 0.994 | 0.951 | 1.21 | 0.974 | 0.978 | 0.988 | 1 | 1.1 | 0.985
3 | COc1ccc(-c2ccccc2)cc1NNC(=O)OC(C)C | 0.957 | 1.03 | 1.01 | 1 | 0.965 | 0.967 | 0.971 | 0.948 | 0.892 | 0.937 | 1.03 | 1.02
4 | CON(C)C(=O)Nc1ccc(Cl)c(Cl)c1 | 1 | 1.02 | 0.977 | 0.95 | 0.936 | 1.01 | 0.996 | 0.981 | 1.01 | 1 | 0.925 | 0.945
5 | Oc1c(Cl)ccc(Cl)c1Cl | 0.98 | 1.02 | 0.985 | 0.969 | 1.05 | 0.922 | 1.01 | 0.915 | 0.911 | 0.981 | 0.951 | 0.964
6 | CCOP(=S)(OCC)SCCSCC | 1.03 | 1.01 | 1 | 0.971 | 1.09 | 1.02 | 1.1 | 1.02 | 0.991 | 1.01 | 1.02 | 1.01
7 | O=C1C[C@@H]2OCC=C3CN4CC[C@]56c7ccccc7N1[C@H]5[C@H]2[C@H]3C[C@H]46 | 0.984 | 0.973 | 0.985 | 1 | 0.909 | 0.928 | 1.09 | 1.08 | 0.988 | 0.967 | 0.998 | 0.968
8 | CNC(=O)ON=C(CS(C)=O)C(C)(C)C (stereo not drawn) | 1 | 1.02 | 0.998 | 1.14 | 1.01 | 1.06 | 0.999 | 1.02 | 1.03 | 1.01 | 0.974 | 0.989
9 | CCCCC(C#N)(Cn1cncn1)c1ccc(Cl)cc1 (stereo not drawn) | 1.02 | 0.966 | 0.97 | 1.01 | 1.02 | 0.965 | 0.916 | 1.04 | 1.02 | 0.988 | 0.94 | 0.993
10 | COC(=O)Nc1cccc(OC(=O)Nc2cccc(C)c2)c1 | 1.03 | 1 | 0.966 | 1 | 0.944 | 0.933 | 0.987 | 1.05 | 0.976 | 0.968 | 0.936 | 0.996
11 | CCOC(=O)C(SP(=S)(OC)OC)c1ccccc1 (stereo not drawn) | 1.02 | 0.991 | 0.976 | 0.821 | 0.904 | 1.05 | 1.02 | 0.958 | 0.746 (active) | 0.958 | 1.03 | 1
12 | O=S(=O)(Oc1ccc(Cl)cc1)c1ccc(Cl)cc1 | 1.01 | 0.971 | 1 | 1.08 | 1.09 | 0.84 | 0.926 | 0.983 | 0.761 (active) | 0.945 | 0.948 | 0.983
13 | CCO/N=C(\CC)C1=C(O)CC(c2c(C)cc(C)cc2C)CC1=O (stereo not drawn) | 1 | 0.992 | 0.978 | 1.07 | 1.05 | 0.875 | 0.969 | 1.07 | 0.995 | 0.909 | 0.945 | 0.967
14 | CCNC(=O)NC(=O)/C(C#N)=N/OC | 1.05 | 1.04 | 1.02 | 0.919 | 1.2 | 1.06 | 0.94 | 1.02 | 1.04 | 1.01 | 1.16 | 0.949
15 | O=C(NC(=O)c1c(F)cccc1F)Nc1ccc(Cl)c(Oc2ncc(C(F)(F)F)cc2Cl)c1 | 0.98 | 0.999 | 1.01 | 0.951 | 1.1 | 1.16 | 0.815 | 1.13 | 1.02 | 0.991 | 1 | 1.02
16 | COP(=S)(OC)Oc1cc(Cl)c(I)cc1Cl | 1.01 | 1.02 | 0.985 | 1.01 | 1.08 | 0.872 | 1 | 0.962 | 0.707 (active) | 0.964 | 0.974 | 0.936
17 | Oc1ccc(-c2ccccc2)cc1 | 1.01 | 0.991 | 0.987 | 1 | 0.968 | 1.04 | 0.693 | 1.09 | 1.02 | 0.989 | 0.947 | 0.968
18 | ClC1=C(Cl)[C@]2(Cl)[C@@H]3[C@@H]4C[C@@H]([C@H]5O[C@@H]45)[C@@H]3[C@@]1(Cl)C2(Cl)Cl | 0.95 | 0.977 | 0.996 | 0.999 | 0.881 | 0.999 | 0.959 | 0.899 | 1.05 | 0.932 | 1 | 1.03
19 | CNC(=O)Oc1cc(C)cc(C(C)C)c1 | 1.01 | 0.959 | 0.957 | 1.04 | 0.907 | 0.889 | 0.974 | 1.11 | 0.979 | 0.992 | 1.06 | 0.935
20 | Fc1ccc(C2(Cn3cncn3)OC2c2ccccc2Cl)cc1 (stereo not drawn) | 0.969 | 1.02 | 1.01 | 0.72 (active) | 0.95 | 0.996 | 0.942 | 0.864 | 0.968 | 0.933 | 1.03 | 0.966
21 | Cc1cc(Cl)ccc1O | 0.989 | 1 | 1.02 | 1.02 | 1.07 | 0.979 | 0.873 | 1.07 | 1.02 | 1.04 | 1.01 | 1.04
22 | C=CC(N)=O | 1.01 | 0.972 | 1 | 0.997 | 1.02 | 1.01 | 1.01 | 1.01 | 0.976 | 0.993 | 1.01 | 1.01
23 | COC(=O)COc1ccc(Cl)cc1Cl | 0.98 | 0.968 | 0.968 | 1.21 | 0.946 | 0.915 | 1.04 | 1.14 | 0.931 | 0.964 | 0.943 | 0.937
24 | CNC1=C(c2cccc(C(F)(F)F)c2)C(=O)C(c2ccccc2)O1 (stereo not drawn) | 1.06 | 0.998 | 0.992 | 1 | 0.969 | 0.985 | 0.781 | 1.07 | 0.951 | 0.969 | 1.04 | 0.988
